Compound activity as filed in PubChem.
HPGD inh = blocks human HPGD enzyme activity; P15428; purified HPGD, NADH fluorescence kinetic, PGE2 substrate; Potency, µM, actives largely listed as inhibitors; 150,000 compounds, 4.3% hits
Target sequence (P15428 whole entry, looked up): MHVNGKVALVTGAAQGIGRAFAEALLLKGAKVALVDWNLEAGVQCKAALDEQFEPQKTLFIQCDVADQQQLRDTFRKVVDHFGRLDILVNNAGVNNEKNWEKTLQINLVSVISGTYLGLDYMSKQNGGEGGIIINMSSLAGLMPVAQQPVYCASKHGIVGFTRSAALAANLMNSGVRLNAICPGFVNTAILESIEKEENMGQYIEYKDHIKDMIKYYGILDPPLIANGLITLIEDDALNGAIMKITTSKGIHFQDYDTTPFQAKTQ
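NADH formation kinetics: reaction with 30 uM PGE2 and 1 mM NAD+ (final), 20 nM enzyme, Tris-HCl pH 8 with Tween 20, after 15 min compound preincubation at room temperature. Fluorescence change, last versus first of five reads.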
ALDH1A1 inh = inhibitors of human aldehyde dehydrogenase 1A1. P00352. Purified ALDH1A1, NADH fluorescence, propionaldehyde substrate. Potency, µM (highest dose often 75.3 µM), actives largely listed as inhibitors. 220,000 compounds, 7.3% hits. AID 1030
Target sequence (P00352 whole entry, looked up): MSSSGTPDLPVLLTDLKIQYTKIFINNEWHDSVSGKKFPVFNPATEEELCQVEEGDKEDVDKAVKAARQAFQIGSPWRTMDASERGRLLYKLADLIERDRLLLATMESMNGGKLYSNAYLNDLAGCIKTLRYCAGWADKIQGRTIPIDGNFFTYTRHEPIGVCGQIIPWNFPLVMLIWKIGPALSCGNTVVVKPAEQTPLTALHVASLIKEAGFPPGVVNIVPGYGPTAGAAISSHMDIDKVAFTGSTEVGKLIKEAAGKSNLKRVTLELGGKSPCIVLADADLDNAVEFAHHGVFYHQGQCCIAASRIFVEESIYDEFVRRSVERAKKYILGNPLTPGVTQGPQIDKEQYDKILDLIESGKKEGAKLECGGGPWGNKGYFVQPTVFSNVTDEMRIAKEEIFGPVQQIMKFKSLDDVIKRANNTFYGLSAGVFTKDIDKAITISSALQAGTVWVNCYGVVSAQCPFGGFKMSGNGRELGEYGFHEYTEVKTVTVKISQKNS
Lamin A splicing = changes lamin A minigene splicing in HeLa cells; HeLa LMNA splicing GFP/RFP minigene ratio, 48 h; Potency, µM (highest dose often 46.1 µM), hits mostly inhibitors; 200,000 compounds, 0.01% hits; AID 1487; active = well fitted inhibition curve with a large enough effect in the signal ratio, with a control signal flat, not every such curve was filed as active; inconclusive = small, poorly fitted or top-dose-only effect, or effect the other way, or a change in a side signal; the % refers to the signal ratio
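S3 HeLa cells stably expressing lamin A-EGFP splicing minigene plus DsRed2, 600 cells/well, 48 h compound exposure at 37C. Laser-scanning cytometry; analysed as GFP (500-530 nm)/RFP (575-640 nm) total intensity ratio; 0.5% DMSO vehicle.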
IMPase Li inh = IMPase inhibition in cells with lithium potentiation | CHO-M1 cells, IP1 TR-FRET (IP-One), carbachol + lithium | Potency, µM (top dose mostly 59.4 µM), actives largely listed as inhibitors | 210,000 compounds, 0.35% hits; active = well fitted curve in the direction sought with a large enough effect; inconclusive = small, poorly fitted or top-dose-only effect, or another doubt; inactive = no such curve, though single readings can be large; an effect the other way counts as inactive or inconclusive;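 note: IP1 builds up when IMPase is blocked and the TR-FRET signal falls; nearly all actives have a fitted effect of over 50% in size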
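Readout is a homogeneous TR-FRET IP1 immunoassay (Ex 320, Em 665 and 620), where raised cytosolic IP1 lowers signal. Cells were CHO-M1 treated 30 min at 37C with test compounds plus a little lithium; AC50 values came from Hill-equation fitting.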
Luc counter = counter-screen: inhibitors of Kinase-Glo firefly luciferase; Q27757; Kinase-Glo luciferase, ATP luminescence, 8 min; Potency, µM (titrated, usually from 38.3 µM), actives largely listed as inhibitors; 200,000 compounds, 0.28% hits; active = well fitted curve in the direction sought with a large enough effect; inconclusive = small, poorly fitted or top-dose-only effect, or another doubt; inactive = no such curve, though single readings can be large; an effect the other way counts as inactive or inconclusive; note: nearly all actives have a fitted effect of over 60% in size
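Recombinant Kinase-Glo luciferase, 10 uM ATP (linear range), luciferin; imidazole pH 7.2 / KCl / MgCl2 / Tween / BSA buffer; 8 min RT; luminescence.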
Large screens that a line does not name were inactive; ! = a repeat was not active. Only some compounds are listed: those with a hit (about 9% of all), similar ones and a draw of the others. Unless noted, calls come from the whole dose curve; as a rule, active = well fitted inhibition curve with a large enough effect (not every such curve was filed as active); inconclusive = small, poorly fitted or top-dose-only effect, or another doubt; inactive = no such curve, though single readings can be large or run the other way.

CSc1ccccc1C(=O)NCc1ccc2c(c1)OCO2	HPGD inh 0.5µM
Cc1nc([N+](=O)[O-])cn1-c1nc2ccccn2c1[N+](=O)[O-]	Lamin A splicing inconclusive
COc1ccc(OC)c(-n2c(SC)nnc2-c2c[nH]c3ccccc23)c1	HPGD inh 17.8µM, ALDH1A1 inh inconclusive
Cc1cc(C)cc(NC(=O)c2c(C)nc3ccccn23)c1	none (no result: HPGD inh, Lamin A splicing)
CC(=O)N1CCN(C(=S)c2ccc(N(C)C)cc2)CC1	HPGD inh 20µM, ALDH1A1 inh 8.9µM, Lamin A splicing inconclusive, IMPase Li inh inconclusive
Cc1cc(C)c2c(N)c(C(=O)N3CCCCCC3)sc2n1	HPGD inh 1.6µM, ALDH1A1 inh inconclusive
Cc1cc(NS(=O)(=O)c2ccc(NC(=O)c3cc(-c4cccnc4)nc4ccc(Cl)cc34)cc2)no1	HPGD inh 14µM
COc1cc2c(cc1OC)CN(C(=O)CCCOc1ccc(Cl)cc1Cl)CC2	HPGD inh 35µM
CCCN1C(=O)/C(=C/c2ccco2)SC1=Nc1ccc(OC)cc1	ALDH1A1 inh 13µM
COc1ccc(C2C(C#N)=C(SC)NC3=C2C(=O)CC(C)(C)C3)cc1 (stereo not drawn)	ALDH1A1 inh 14µM
C=CC(N)CCC(=O)O (stereo not drawn)	none
Cc1ccc(S(=O)(=O)Cc2ccc(C(=O)NCc3ccc4c(c3)OCO4)o2)cc1	ALDH1A1 inh 10µM
CC(C)CC(NC(=O)CC12CC3CC(CC(C3)C1)C2)C(=O)NC1=NCCS1 (stereo not drawn)	none (no result: HPGD inh, Lamin A splicing)
O=C(Nc1cccc(Oc2ccc3c(c2)C(=O)NC3=O)c1)c1cccs1	HPGD inh 14.1µM
CCOc1ccc(/C=C2\SC(N3CCc4ccccc4C3)=NC2=O)cc1	HPGD inh 22µM
Brc1ccc(C2NCCS2)cc1 (stereo not drawn)	none (no result: HPGD inh, Lamin A splicing)
COc1ccc(Cl)cc1NC(=O)CNCC(c1ccccc1)N(C)C (stereo not drawn)	ALDH1A1 inh inconclusive (no result: HPGD inh, Lamin A splicing)
Cc1nn(-c2ccccc2)c(C)c1C(=O)OCC(=O)NC12CC3CC(CC(C3)C1)C2	ALDH1A1 inh 8.9µM
CCC1=C2CC[C@H]3C(=O)N(CC)C(=O)[C@H]3[C@H]2[C@@]2(C)C(=O)N(CC(=O)OC)C(=O)N2C1=O	ALDH1A1 inh 18µM (no result: Lamin A splicing)
O=C(CN1C(=O)c2ccccc2C1=O)NN1C(=O)c2ccccc2C1=O	ALDH1A1 inh 2.82µM
COc1ccc(NC(=O)C(=O)N/N=C/c2cc(C)n(-c3cccc(Cl)c3Cl)c2C)c(OC)c1	HPGD inh inconclusive, ALDH1A1 inh 31.6µM
O=C(CC1(O)C(=O)N(Cc2cccc3ccccc23)c2ccccc21)c1cccnc1 (stereo not drawn)	ALDH1A1 inh 0.11µM, Lamin A splicing inconclusive
O=C(O)c1cc(-c2ccc3c(c2)OCO3)nc2ccc(Br)cc12	IMPase Li inh 11µM (no result: HPGD inh)
COc1ccc(C2=NN(c3ccccc3)C(=O)/C2=C\c2ccc(O)c(OC)c2)cc1	ALDH1A1 inh 20µM (no result: HPGD inh, Lamin A splicing)
CCOC(=O)c1sc2nc3c(cc2c1N)C(=O)CC(C)(C)C3	ALDH1A1 inh 0.5µM
CCOC(=O)C1=C(CSc2nc(C)ccc2C#N)OC(N)=C(C#N)C1c1cccc(OC)c1OC (stereo not drawn)	ALDH1A1 inh 28µM
COc1ccc(C(CNC(=O)c2ccc(S(=O)(=O)N(C)C)cc2)N2CCCCC2)cc1 (stereo not drawn)	ALDH1A1 inh 10µM (no result: HPGD inh)
COc1ccc(Cn2c(SCc3ccc(C(=O)NC4CCCC4)cc3)nc3cccnc32)cc1	none (no result: HPGD inh, ALDH1A1 inh, IMPase Li inh, Luc counter)
Cc1nc2scc(-c3cccs3)c2c(=O)[nH]1	HPGD inh 22µM, ALDH1A1 inh 11µM
O=C(O)CCCN1C(=O)/C(=C\c2ccco2)SC1=S	ALDH1A1 inh inconclusive (no result: HPGD inh)
CC(C)c1nc(N2CCN(C(=O)c3ccco3)CC2)c2c3c(sc2n1)CCCC3	HPGD inh inconclusive, ALDH1A1 inh inconclusive
CCCOc1ccc(Br)cc1/C=N/O	HPGD inh 10µM
O=C(Cc1ccccc1F)Nc1nc(-c2cccs2)cs1	Lamin A splicing inconclusive
CCOc1ccc(CNC(=O)C2CCN(S(=O)(=O)c3cn(C)cn3)CC2)cc1OC	none (no result: HPGD inh, ALDH1A1 inh, IMPase Li inh, Luc counter)
O=C(N/N=C\c1ccc(Br)o1)C1COc2ccccc2O1 (stereo not drawn)	ALDH1A1 inh inconclusive (no result: HPGD inh)
Cn1cccc1/C=C1\SC(=S)N(CC(=O)O)C1=O	HPGD inh 28µM
COc1cc(S(=O)(=O)N2CCN(Cc3ccc4c(c3)OCO4)CC2)c(C)cc1C	Lamin A splicing inconclusive
Cc1ccc(S(=O)(=O)/C(C#N)=C/c2c(N3CC(C)OC(C)C3)nc3c(C)cccn3c2=O)cc1 (stereo not drawn)	HPGD inh 2.2µM, ALDH1A1 inh inconclusive
CCCCOc1ccc(C(=O)N2CCCC2C(=O)O)cc1 (stereo not drawn)	none
Cn1nc(C(=O)OCCN2C(=O)c3ccccc3C2=O)c2ccccc2c1=O	HPGD inh 20µM
Cc1cc(C)c(C#N)c(SCC(=O)N(C)C2CCCCC2)n1	ALDH1A1 inh 17.8µM, Lamin A splicing inconclusive
O=C(Nc1ccccc1)c1cc2ccccc2o1	Luc counter 13µM
O=C(Nc1nc(-c2ccncc2)cs1)c1ccco1	none
COc1ccc(C(OC(=O)c2ccco2)C(=O)NCc2ccco2)cc1 (stereo not drawn)	none
COc1cc(/C=C2\SC(=S)N(Nc3ccccc3)C2=O)ccc1O	ALDH1A1 inh 10µM
CCOC(=O)C(Cc1ccc(OC)c([N+](=O)[O-])c1)NC(=O)CCC(=O)Nc1ccc(C)cc1 (stereo not drawn)	ALDH1A1 inh 14µM (no result: HPGD inh)
CN1CCN(c2ncc3nc(-c4ccccc4)c(=O)n(C)c3n2)CC1	ALDH1A1 inh inconclusive (no result: HPGD inh, Luc counter)
COc1cc(/C=C/C(=O)O)ccc1OCc1ccccc1C#N	ALDH1A1 inh inconclusive
O=c1[nH][nH]c2cc(=O)n(-c3ccc(Cl)cc3)nc12	none (no result: HPGD inh)
CC(C)CN(CC(C)C)c1nnc(NC(=O)Cn2c(=O)oc3ccccc32)s1	ALDH1A1 inh 1.41µM
CCCCOc1ccc(C(=O)N2CCC(C)CC2)cc1	HPGD inh 1µM
COc1ccc(-c2[nH]ncc2CN2CCCC2c2nonc2C)c(F)c1 (stereo not drawn)	ALDH1A1 inh inconclusive (no result: HPGD inh)
Cc1cc(C)c(C#N)c(SCC(=O)NC(C)(C)C)n1	none
NNc1ncnc2c1cnn2-c1ccccc1	ALDH1A1 inh 18µM, Lamin A splicing inconclusive
CCc1ccc(NC(=S)Nc2cccc3cnccc23)cc1	ALDH1A1 inh 11µM (no result: HPGD inh)
